PubChem BioAssay
Results filed as inconclusive are left out. Activity calls are given as the source filed them.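 How the source made its calls, unless noted: active means viability increase at or above a cutoff of the median across tested compounds plus 3 SD (cut at about 8.5% in these data, passing the limit was not always enough); inconclusive means some gains above the cutoff, reason not given; inactive means the rest.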

Assays:
[1] = Her2 expression decrease, cell viability multiplex – SKBR3 breast tumor cells, AlphaScreen, ATP viability, primary screen (AID 461;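 active means Her2 level under about 52% in both replicate screens, with viability over 70% of control, limit read from the data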;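 on Her2 level: lower value means less Her2 protein in the cells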;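 on viability: percent of carrier control wells set as 100% viability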); settings: SKBR3 Her2 protein level, 18-24 h, measured here: SKBR3 viability, ATP luminescence, at 10 µM
[2] = molecular target: Receptor tyrosine-protein kinase erbB-2 (Homo sapiens) (UniProt P04626); assay: as above; settings: 18-24 h, at 10 µM, stronger effect = lower value
Sequence of Receptor tyrosine-protein kinase erbB-2 (Homo sapiens) (P04626 whole entry, looked up): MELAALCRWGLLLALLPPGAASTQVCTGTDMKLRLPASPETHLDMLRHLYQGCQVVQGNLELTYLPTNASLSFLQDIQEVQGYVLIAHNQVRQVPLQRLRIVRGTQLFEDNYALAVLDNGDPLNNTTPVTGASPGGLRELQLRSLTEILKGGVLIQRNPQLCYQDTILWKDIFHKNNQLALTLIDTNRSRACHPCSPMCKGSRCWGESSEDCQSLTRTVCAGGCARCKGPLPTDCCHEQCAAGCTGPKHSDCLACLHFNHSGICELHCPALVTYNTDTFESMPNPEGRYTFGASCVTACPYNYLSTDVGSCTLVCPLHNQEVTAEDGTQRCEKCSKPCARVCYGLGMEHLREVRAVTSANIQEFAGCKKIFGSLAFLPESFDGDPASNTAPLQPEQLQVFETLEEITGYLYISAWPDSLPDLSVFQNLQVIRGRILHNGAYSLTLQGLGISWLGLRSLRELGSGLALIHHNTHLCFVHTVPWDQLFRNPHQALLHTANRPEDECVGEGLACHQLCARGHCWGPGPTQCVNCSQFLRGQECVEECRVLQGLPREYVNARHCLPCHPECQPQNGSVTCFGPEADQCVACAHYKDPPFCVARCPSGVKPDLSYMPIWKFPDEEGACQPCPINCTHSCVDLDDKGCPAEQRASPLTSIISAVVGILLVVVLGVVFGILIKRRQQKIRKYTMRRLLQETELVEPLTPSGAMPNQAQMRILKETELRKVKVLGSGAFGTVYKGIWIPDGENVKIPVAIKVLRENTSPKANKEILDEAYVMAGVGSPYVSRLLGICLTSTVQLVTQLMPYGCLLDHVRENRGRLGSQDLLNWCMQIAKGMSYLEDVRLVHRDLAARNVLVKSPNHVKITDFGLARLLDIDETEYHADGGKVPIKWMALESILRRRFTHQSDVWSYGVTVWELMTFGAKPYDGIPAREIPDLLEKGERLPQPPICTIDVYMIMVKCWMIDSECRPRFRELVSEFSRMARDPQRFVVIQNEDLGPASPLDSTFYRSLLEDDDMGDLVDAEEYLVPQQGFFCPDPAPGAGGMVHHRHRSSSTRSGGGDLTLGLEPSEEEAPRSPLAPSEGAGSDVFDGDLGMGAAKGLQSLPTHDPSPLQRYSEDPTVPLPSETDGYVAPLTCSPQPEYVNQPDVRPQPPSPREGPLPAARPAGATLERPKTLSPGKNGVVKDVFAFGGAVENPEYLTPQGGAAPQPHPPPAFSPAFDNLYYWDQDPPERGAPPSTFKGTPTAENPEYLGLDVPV

[3] = reduced viability of SK-BR-3 breast cancer cells – cell-based, 24 h, human, pilot screen (AID 572;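 active means viability at or below 10% of carrier control in both of two separate runs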;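 further: compound exposure lasted between 18 and 24 h rather than exactly 24 h; 100% = carrier-treated control wells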); settings: SK-BR-3 viability, CellTiter-Glo luminescence, at 10 µM, stronger effect = lower value
[4] = HUVEC growth inhibition – cell-based, human, primary screen (AID 575;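 active means viability at or below 30% in both replicate assays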;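 further: 100% = median of untreated cell wells with 0.1% DMSO on each plate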); settings: HUVEC proliferation, CellTiter-Glo luminescence, 72 h; at 10 µM; stronger effect = lower value
[5] = H69AR cell proliferation blockers – human, duplicate replicates, primary screen (AID 580;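 active means viability at or under a set limit in both replicates, limit being median viability minus 3 SD, cut at about 48% in these data, passing the limit was not always enough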;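 further: 100% = mean luminescence of untreated wells and 0% = no signal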); settings: H69AR lung tumor cells viability, ATP luminescence, 72 h; at 10 µM; stronger effect = lower value
[6] = MRP1 drug-resistance reversers in H69AR cells – cell-based, doxorubicin co-treatment, pilot screen (AID 601;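 active means viability loss from added drug above about 55%, and viability with drug at most 40%, in both replicates, limit read from the data, passing the limit was not always enough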); settings: CellTiter-Glo, 72 h, at 10 µM; for differential viability (reversal): stronger effect = higher value
[7] = yeast transport mutant growth inhibition pilot in 384-well plates, post-Golgi transport modulator project (AID 636; in the data active means inhibition above about 31%); settings: absorbance 615 nm, about 18 h, stronger effect = higher value
[8] = growth suppression of yeast trafficking mutant, preliminary HTS, modulators of trafficking downstream of Golgi apparatus project, 1536-format plate, OD 615 nm (AID 637; in the data active means inhibition above about 30%); settings: yeast transport mutant growth, absorbance 615 nm, 18 h; stronger effect = higher value
[9] = S. cerevisiae growth inhibition in permissive medium (OD615), pilot counter-assay for S. cerevisiae lifespan shortening project, permissive growth control (AID 705;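 active means growth inhibition above 25% in both replicates, a cutoff set 3 SD above the mean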); settings: OD615, 24 h, at 10 µM, stronger effect = higher value
[10] = S. cerevisiae growth inhibition in restrictive medium, OD615, pilot screen, restrictive growth control, yeast lifespan reduction project (AID 706;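 active means growth inhibition above a set limit, 3 SD over mean compound inhibition, in both replicates, cut at about 43% in these data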;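 further: modified DeaD lifespan yeast strain shifted to restrictive glucose medium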); settings: OD615, 48 h, at 10 µM, stronger effect = higher value
[11] = doxorubicin toxicity protection in MRP-1 cells – H69AR cells, CellTiter-Glo, duplicate, MRP-1 activator project, pilot screen (AID 807); settings: H69AR viability with doxorubicin, CellTiter-Glo luminescence; at 10 µM; stronger effect = higher value;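 further: compound pretreatment 18-22 h then 72 h combined with doxorubicin; 0% = doxorubicin alone and 100% = vehicle without doxorubicin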
[12] = viability of HCT116 without oncogenic beta-catenin – human colon tumor cells, pilot screen (AID 823;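 active means cell viability at or below a set limit in both duplicate runs, the limit being the all-compound median minus 4 SD, cut at about 23% in these data, passing the limit was not always enough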;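 further: 0% = wells killed by 20 µM Hyamine and 100% = untreated DMSO cell wells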); settings: HCT116 beta-catenin knockout viability, CellTiter-Glo, 60 h; at 10 µM; stronger effect = lower value
[13] = viability of PTEN-null HCT116 cells – cell-based, HCT116 clonal line, CellTiter-Glo, pilot screen (AID 824;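 active means viability at or below 27.92% in each of two runs, the all-compound median minus 4 SD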;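 further: 0% = 20 µM Hyamine control and 100% = vehicle cell control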); settings: HCT116 PTEN-deleted viability, 60 h, at 10 µM, stronger effect = lower value
[14] = RAM pathway blockade in budding yeast – dse1pr::URA3 reporter, 5-FOA selection, pilot screen (AID 869;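 active means inhibition over a set limit, the all-compound mean plus 3 SD, in both replicate runs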;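 further: 0% = DMSO wells with no growth and 100% = 10 µM 1-NA-PP1 with full growth; RAM network block rescues cells from 5-FOA so hits raise OD615 growth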); settings: S. cerevisiae dse1pr::URA3 5-FOA growth, OD615, 2 d; at 10 µM; stronger effect = higher value; strain carries analog-sensitive mutant Cbk1 kinase
[15] = RAM signaling pathway blockade in yeast – S. cerevisiae, Pdr1DBD-CYC8 efflux-inhibited sensitized strain, primary screen (AID 1298;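 active means RAM network inhibition above 8.4% in each of two replicates, 3 SD over the compound average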;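 further: 0% = DMSO untreated cells without growth and 100% = 10 µM 1-NA-PP1 full growth; higher means more yeast growth rescued from 5-FOA killing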); settings: S. cerevisiae cbk1-as DSE1-URA3 strain, 5-FOA growth OD615, 2 d; at 50 µM; stronger effect = higher value
[16] = H69AR cells + 2 uM doxorubicin, measured here: viability with 2 uM doxorubicin, stronger effect = lower value
[17] = H69AR cells, compound alone cytotoxicity

Compound | viability [1] [%] | Her2 level [2] | viability [3] | viability [4] | viability [5] | differential viability (reversal) ([6]; H69AR cells + 2 uM doxorubicin) | viability [6, 16] [%] | viability [6, 17] [%] | inhibition [7] | inhibition [8] | growth inhibition [9] | growth inhibition [10] | viability increase [11] | viability [12] | viability [13] | inhibition [14] | RAM network inhibition [15]
Cc1ccc(C(=O)OCC(=O)Nc2ccc3c(c2)OCO3)o1 | 110 | 118% (inactive) | 110% (inactive) | 102% (inactive) | 97.3% (inactive) | 1.98% (inactive) | 95.3 | 97.3 | -2.16% (inactive) | -5.87% (inactive) | -4.63% (inactive) | -8.6% (inactive) | -1.03% (inactive) | 97.6% (inactive) | 99.3% (inactive) | 0.95% (inactive) | 2.58% (inactive)
CCOC(=O)N1CCC(Nc2ncnc3c2cnn3-c2ccc(C)cc2C)CC1 | 86 | 78.5% (inactive) | 86% (inactive) | 83.4% (inactive) | 72.7% (inactive) | 42.5% (inactive) | 30.2 | 72.7 | -4% (inactive) | 1.5% (inactive) | 5.81% (inactive) | -2.8% (inactive) | -6.54% (inactive) | 70.2% (inactive) | 67.4% (inactive) | 0.78% (inactive) | 1.71% (inactive)
CC1CCCCC1NC(=O)Cn1ncc2ccccc21 (stereo not given) | 104 | 104% (inactive) | 104% (inactive) | 82.1% (inactive) | 90.4% (inactive) | 4.98% (inactive) | 85.4 | 90.4 | -2.93% (inactive) | 0.33% (inactive) | -12.1% (inactive) | -9.67% (inactive) | -1.21% (inactive) | 98.6% (inactive) | 95.7% (inactive) | 1.98% (inactive) | 0.04% (inactive)
CCN1CCN(C(=O)c2oc(=O)c3ccccc3c2-c2ccc(C)cc2)CC1 | 96 | 102% (inactive) | 96% (inactive) | 98.6% (inactive) | 96.4% (inactive) | -4.83% (inactive) | 101 | 96.4 | -3.07% (inactive) | 5.9% (inactive) | -1.38% (inactive) | -6.39% (inactive) | -3.04% (inactive) | 91.9% (inactive) | 90.5% (inactive) | 2.07% (inactive) | 1.85% (inactive)
CC1(C)CC(=O)C(C=NCC2CCNCC2)=C(O)C1 | 104 | 117% (inactive) | 104% (inactive) | 106% (inactive) | 93.8% (inactive) | -4.75% (inactive) | 98.5 | 93.8 | 1.04% (inactive) | 1.67% (inactive) | -20.1% (inactive) | -16.9% (inactive) | -1.11% (inactive) | 92.2% (inactive) | 92.3% (inactive) | 2.66% (inactive) | 6.82% (inactive)
COc1cccc(C(=O)OCn2nnc3ccccc3c2=O)c1OC | 85.5 | 102% (inactive) | 85.5% (inactive) | 97.7% (inactive) | 86.9% (inactive) | -22% (inactive) | 109 | 86.9 | -2.67% (inactive) | -3.67% (inactive) | 8.45% (inactive) | 5.07% (inactive) | 0.09% (inactive) | 96.5% (inactive) | 99.9% (inactive) | 2.57% (inactive) | -0.62% (inactive)
COc1ccc(OC)c(NC(=O)c2nnn(Cc3ccc(Br)cc3F)c2N)c1 | 80 | 88% (inactive) | 80% (inactive) | 40.9% (inactive) | 75.7% (inactive) | 16.7% (inactive) | 58.9 | 75.7 | 1.07% (inactive) | -0.49% (inactive) | -0.51% (inactive) | -7.43% (inactive) | 0.57% (inactive) | 69.5% (inactive) | 66.1% (inactive) | 1.21% (inactive) | 4.25% (inactive)
COc1ccc(C(=O)c2coc3ccc(O)c(CN4CCCCC4)c23)cc1 | 79.5 | 106% (inactive) | 79.5% (inactive) | 66% (inactive) | 75.5% (inactive) | -0.2% (inactive) | 75.7 | 75.5 | -3.07% (inactive) | 5.33% (inactive) | -3.45% (inactive) | -4.88% (inactive) | -4.51% (inactive) | 40.5% (inactive) | 53.3% (inactive) | 0.725% (inactive) | 6.6% (inactive)
O=C(Cn1nc(Cc2cccnc2)c2ccccc2c1=O)Nc1ccc2c(c1)OCO2 | 87 | 96.5% (inactive) | 87% (inactive) | 84.5% (inactive) | 85.2% (inactive) | 9.09% (inactive) | 76.2 | 85.2 | -4.8% (inactive) | -0.67% (inactive) | 0.565% (inactive) | 7.93% (inactive) | 2.16% (inactive) | 99% (inactive) | 106% (inactive) | 0.975% (inactive) | 2.81% (inactive)
COc1ccc(N2CCN(CCNC(=O)CCS(=O)(=O)c3cccc4nsnc34)CC2)cc1 | 90 | 97% (inactive) | 90% (inactive) | 99.9% (inactive) | 103% (inactive) | 11.1% (inactive) | 91.6 | 103 | -6.58% (inactive) | -0.16% (inactive) | 0.45% (inactive) | 4.11% (inactive) | -1.51% (inactive) | 98.5% (inactive) | 95.2% (inactive) | 0.835% (inactive) | 5.62% (inactive)
